Test results taken from the supplement of paper PMC4466140.

Legend:
Experiment in all cases: SPOT peptide array binding signal intensity (averaged, normalized) (arbitrary units (background-subtracted, floor 0; scale differs between SH3 domains)); higher = stronger binding of the SH3 domain to the peptide
[1] = target: AgAbp1
Summary of the method: (§1)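 Spot intensities were captured after detection with anti-GST antibody, an HRP-linked anti-mouse secondary and luminol, and quantified with Genespotter. The probes were GST-fused SH3 domains from four yeast species, produced in E. coli BL21(DE3), purified on glutathione Sepharose and incubated at 10 μg/ml overnight at 4°C on cellulose-bound synthetic 15-mer peptides with cysteines replaced by serines. Binding signal is the normalized, background-subtracted spot intensity averaged over replicates, and its arbitrary units differ between domains.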

[2] = target: AgBbc1
Summary of the method: as §1

[3] = target: AgBem1-D1
Summary of the method: as §1

[4] = target: AgBzz1-D1
Summary of the method: as §1

[5] = target: AgBzz1-D2
Summary of the method: as §1

[6] = target: AgCyk3
Summary of the method: as §1

[7] = target: AgFus1
Summary of the method: as §1

[8] = target: AgHof1
Summary of the method: as §1

[9] = target: AgHse1
Summary of the method: as §1

[10] = target: AgLsb1
Summary of the method: as §1

[11] = target: AgLsb4
Summary of the method: as §1

[12] = target: AgMyo5
Summary of the method: as §1

[13] = target: AgNbp2
Summary of the method: as §1

[14] = target: AgRvs167
Summary of the method: as §1

[15] = target: AgSho1
Summary of the method: as §1

[16] = target: AgSla1-D1-D2
Summary of the method: as §1

[17] = target: AgSla1-D3
Summary of the method: as §1

[18] = target: CaAbp1-D1
Summary of the method: as §1

[19] = target: CaAbp1-D2
Summary of the method: as §1

[20] = target: CaBbc1
Summary of the method: as §1

[21] = target: CaBem1-D1
Summary of the method: as §1

[22] = target: CaBzz1-D1
Summary of the method: as §1

[23] = target: CaBzz1-D2
Summary of the method: as §1

[24] = target: CaCyk3
Summary of the method: as §1

[25] = target: CaFus1
Summary of the method: as §1

[26] = target: CaHof1
Summary of the method: as §1

[27] = target: CaHse1
Summary of the method: as §1

[28] = target: CaLsb1
Summary of the method: as §1

[29] = target: CaLsb4
Summary of the method: as §1

[30] = target: CaMyo5
Summary of the method: as §1

[31] = target: CaNbp2
Summary of the method: as §1

[32] = target: CaRvs167
Summary of the method: as §1

[33] = target: CaRvs167-3
Summary of the method: as §1

[34] = target: CaSho1
Summary of the method: as §1

[35] = target: CaSla1-D1-D2
Summary of the method: as §1

[36] = target: CaSla1-D3
Summary of the method: as §1

[37] = target: ScAbp1
Summary of the method: as §1

[38] = target: ScBbc1
Summary of the method: as §1

[39] = target: ScBem1-D1
Summary of the method: as §1

[40] = target: ScBzz1-D1
Summary of the method: as §1

[41] = target: ScBzz1-D2
Summary of the method: as §1

[42] = target: ScCyk3
Summary of the method: as §1

[43] = target: ScFus1
Summary of the method: as §1

[44] = target: ScHof1
Summary of the method: as §1

[45] = target: ScHse1
Summary of the method: as §1

[46] = target: ScLsb1
Summary of the method: as §1

[47] = target: ScLsb2
Summary of the method: as §1

[48] = target: ScLsb3
Summary of the method: as §1

[49] = target: ScLsb4
Summary of the method: as §1

[50] = target: ScMyo3
Summary of the method: as §1

[51] = target: ScMyo5
Summary of the method: as §1

[52] = target: ScNbp2
Summary of the method: as §1

[53] = target: ScPex13
Summary of the method: as §1

[54] = target: ScRvs167
Summary of the method: as §1

[55] = target: ScSho1
Summary of the method: as §1

[56] = target: ScSla1-D1-D2
Summary of the method: as §1

[57] = target: ScSla1-D3
Summary of the method: as §1

[58] = target: SpAbp1-D1
Summary of the method: as §1

[59] = target: SpBbc1
Summary of the method: as §1

[60] = target: SpBzz1-D1
Summary of the method: as §1

B1: unnamed (peptide)
chain: PLRRTVMSLPGNHDI
SPOT peptide array binding signal intensity [1]: 206
SPOT peptide array binding signal intensity [2]: 19.6
SPOT peptide array binding signal intensity [3]: 302
SPOT peptide array binding signal intensity [4]: 9.5
SPOT peptide array binding signal intensity [5]: 4.75
SPOT peptide array binding signal intensity [6]: ≤ 0
SPOT peptide array binding signal intensity [7]: 598
SPOT peptide array binding signal intensity [8]: 6.25
SPOT peptide array binding signal intensity [9]: 302
SPOT peptide array binding signal intensity [10]: 29.5
SPOT peptide array binding signal intensity [11]: 4.5
SPOT peptide array binding signal intensity [12]: 3
SPOT peptide array binding signal intensity [13]: 396
SPOT peptide array binding signal intensity [14]: 3.83
SPOT peptide array binding signal intensity [15]: 453
SPOT peptide array binding signal intensity [16]: 24.2
SPOT peptide array binding signal intensity [17]: 6
SPOT peptide array binding signal intensity [18]: 776
SPOT peptide array binding signal intensity [19]: 1280
SPOT peptide array binding signal intensity [20]: 154
SPOT peptide array binding signal intensity [21]: 200
SPOT peptide array binding signal intensity [22]: 172
SPOT peptide array binding signal intensity [23]: 62.4
SPOT peptide array binding signal intensity [24]: 17
SPOT peptide array binding signal intensity [25]: 1290
SPOT peptide array binding signal intensity [26]: 0.375
SPOT peptide array binding signal intensity [27]: 106
SPOT peptide array binding signal intensity [28]: 0.5
SPOT peptide array binding signal intensity [29]: 493
SPOT peptide array binding signal intensity [30]: 19.6
SPOT peptide array binding signal intensity [31]: 1640
SPOT peptide array binding signal intensity [32]: 110
SPOT peptide array binding signal intensity [33]: 20
SPOT peptide array binding signal intensity [34]: 837
SPOT peptide array binding signal intensity [35]: 247
SPOT peptide array binding signal intensity [36]: 60.2
SPOT peptide array binding signal intensity [37]: 205
SPOT peptide array binding signal intensity [38]: 13
SPOT peptide array binding signal intensity [39]: 1.5
SPOT peptide array binding signal intensity [40]: 4.75
SPOT peptide array binding signal intensity [41]: 5.75
SPOT peptide array binding signal intensity [42]: 15
SPOT peptide array binding signal intensity [43]: 407
SPOT peptide array binding signal intensity [44]: ≤ 0
SPOT peptide array binding signal intensity [45]: 288
SPOT peptide array binding signal intensity [46]: 14.5
SPOT peptide array binding signal intensity [47]: ≤ 0
SPOT peptide array binding signal intensity [48]: 52
SPOT peptide array binding signal intensity [49]: 60
SPOT peptide array binding signal intensity [50]: ≤ 0
SPOT peptide array binding signal intensity [51]: ≤ 0
SPOT peptide array binding signal intensity [52]: 584
SPOT peptide array binding signal intensity [53]: 177
SPOT peptide array binding signal intensity [54]: 51.9
SPOT peptide array binding signal intensity [55]: 909
SPOT peptide array binding signal intensity [56]: 305
SPOT peptide array binding signal intensity [57]: 404
SPOT peptide array binding signal intensity [58]: 671
SPOT peptide array binding signal intensity [59]: 1.5
SPOT peptide array binding signal intensity [60]: 243
